# Measurements: ChEMBL document CHEMBL2218924, “A broad activity screen in support of a chemogenomic map for kinase signalling research and drug discovery” (Biochem J, 2013)
# How the values were obtained:
# [1] = target: Serine/threonine-protein kinase PLK3 (Homo sapiens) (UniProt Q9H4B4); conditions: at 1 µM
# [2] = target: Serine/threonine-protein kinase PLK3 (Homo sapiens) (UniProt Q9H4B4); conditions: at 10 µM
# [3] = target: T1, cAMP-dependent protein kinase catalytic subunit PRKX (Homo sapiens) (UniProt P51817); conditions: at 1 µM
# T1 sequence (whole entry): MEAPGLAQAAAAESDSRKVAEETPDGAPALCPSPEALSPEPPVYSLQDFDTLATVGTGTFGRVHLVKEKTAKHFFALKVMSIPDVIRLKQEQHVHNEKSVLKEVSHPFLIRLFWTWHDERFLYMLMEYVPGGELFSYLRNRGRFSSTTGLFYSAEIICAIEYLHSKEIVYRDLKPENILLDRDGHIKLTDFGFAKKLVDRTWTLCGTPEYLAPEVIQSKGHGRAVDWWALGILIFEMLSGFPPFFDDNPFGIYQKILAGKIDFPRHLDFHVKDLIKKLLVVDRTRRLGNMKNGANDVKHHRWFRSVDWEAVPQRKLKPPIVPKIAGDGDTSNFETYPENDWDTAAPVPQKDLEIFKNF
# [4] = target: T1, cAMP-dependent protein kinase catalytic subunit PRKX (Homo sapiens); conditions: at 10 µM
# [5] = target: Protein-tyrosine kinase 2-beta (Homo sapiens) (UniProt Q14289); conditions: at 1 µM
# Protein-tyrosine kinase 2-beta (Homo sapiens), sequence (Q14289 whole entry, looked up): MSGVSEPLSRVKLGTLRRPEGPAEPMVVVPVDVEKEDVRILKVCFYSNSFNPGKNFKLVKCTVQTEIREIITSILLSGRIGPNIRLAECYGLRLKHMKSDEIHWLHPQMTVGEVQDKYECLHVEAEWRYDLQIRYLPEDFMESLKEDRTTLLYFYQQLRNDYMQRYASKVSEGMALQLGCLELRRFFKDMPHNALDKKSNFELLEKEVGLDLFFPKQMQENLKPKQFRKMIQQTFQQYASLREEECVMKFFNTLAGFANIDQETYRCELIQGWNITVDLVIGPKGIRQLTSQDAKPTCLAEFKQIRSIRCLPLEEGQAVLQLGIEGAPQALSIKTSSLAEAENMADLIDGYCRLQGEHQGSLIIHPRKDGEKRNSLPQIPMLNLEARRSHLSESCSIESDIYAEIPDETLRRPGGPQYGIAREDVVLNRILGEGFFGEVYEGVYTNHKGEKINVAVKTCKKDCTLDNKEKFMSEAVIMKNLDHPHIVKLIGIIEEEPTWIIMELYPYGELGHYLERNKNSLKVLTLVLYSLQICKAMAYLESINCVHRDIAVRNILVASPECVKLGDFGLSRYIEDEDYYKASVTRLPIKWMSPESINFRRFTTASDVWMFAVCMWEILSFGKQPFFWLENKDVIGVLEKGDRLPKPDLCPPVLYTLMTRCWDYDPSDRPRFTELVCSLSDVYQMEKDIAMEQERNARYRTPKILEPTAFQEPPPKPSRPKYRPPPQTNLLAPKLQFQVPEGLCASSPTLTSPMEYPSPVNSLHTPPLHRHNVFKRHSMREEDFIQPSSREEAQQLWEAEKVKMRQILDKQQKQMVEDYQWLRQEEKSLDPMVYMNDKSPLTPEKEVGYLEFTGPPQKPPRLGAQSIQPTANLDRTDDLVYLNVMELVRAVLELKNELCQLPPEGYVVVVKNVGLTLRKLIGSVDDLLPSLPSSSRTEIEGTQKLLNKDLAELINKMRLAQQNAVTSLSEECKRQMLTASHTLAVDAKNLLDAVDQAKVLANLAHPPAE
# [6] = target: Protein-tyrosine kinase 2-beta (Homo sapiens) (UniProt Q14289); conditions: at 10 µM
# [7] = target: Receptor-interacting serine/threonine-protein kinase 2 (Homo sapiens) (UniProt O43353); conditions: at 1 µM
# Receptor-interacting serine/threonine-protein kinase 2 (Homo sapiens), sequence (O43353 whole entry): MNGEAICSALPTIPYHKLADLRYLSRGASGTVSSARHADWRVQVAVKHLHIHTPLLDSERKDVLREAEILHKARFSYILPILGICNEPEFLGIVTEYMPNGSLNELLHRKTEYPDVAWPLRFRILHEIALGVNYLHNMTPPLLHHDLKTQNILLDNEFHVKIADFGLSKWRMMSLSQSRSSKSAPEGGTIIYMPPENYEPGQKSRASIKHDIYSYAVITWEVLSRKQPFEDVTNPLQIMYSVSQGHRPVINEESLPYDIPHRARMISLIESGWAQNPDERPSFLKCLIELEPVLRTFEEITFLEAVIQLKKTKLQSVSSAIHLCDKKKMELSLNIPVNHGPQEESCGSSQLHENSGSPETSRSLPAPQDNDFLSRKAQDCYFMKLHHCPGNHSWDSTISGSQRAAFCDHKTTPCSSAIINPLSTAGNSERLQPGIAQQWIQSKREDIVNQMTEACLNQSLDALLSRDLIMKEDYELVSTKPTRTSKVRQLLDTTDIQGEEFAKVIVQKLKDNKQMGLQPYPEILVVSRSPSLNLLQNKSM
# [8] = target: Receptor-interacting serine/threonine-protein kinase 2 (Homo sapiens) (UniProt O43353); conditions: at 10 µM
# [9] = target: Rho-associated protein kinase 1 (Homo sapiens) (UniProt Q13464); conditions: at 1 µM
# [10] = target: Rho-associated protein kinase 1 (Homo sapiens) (UniProt Q13464); conditions: at 10 µM
# [11] = target: Rho-associated protein kinase 2 (Homo sapiens) (UniProt O75116); conditions: at 1 µM
# Rho-associated protein kinase 2 (Homo sapiens), sequence (O75116 whole entry, looked up): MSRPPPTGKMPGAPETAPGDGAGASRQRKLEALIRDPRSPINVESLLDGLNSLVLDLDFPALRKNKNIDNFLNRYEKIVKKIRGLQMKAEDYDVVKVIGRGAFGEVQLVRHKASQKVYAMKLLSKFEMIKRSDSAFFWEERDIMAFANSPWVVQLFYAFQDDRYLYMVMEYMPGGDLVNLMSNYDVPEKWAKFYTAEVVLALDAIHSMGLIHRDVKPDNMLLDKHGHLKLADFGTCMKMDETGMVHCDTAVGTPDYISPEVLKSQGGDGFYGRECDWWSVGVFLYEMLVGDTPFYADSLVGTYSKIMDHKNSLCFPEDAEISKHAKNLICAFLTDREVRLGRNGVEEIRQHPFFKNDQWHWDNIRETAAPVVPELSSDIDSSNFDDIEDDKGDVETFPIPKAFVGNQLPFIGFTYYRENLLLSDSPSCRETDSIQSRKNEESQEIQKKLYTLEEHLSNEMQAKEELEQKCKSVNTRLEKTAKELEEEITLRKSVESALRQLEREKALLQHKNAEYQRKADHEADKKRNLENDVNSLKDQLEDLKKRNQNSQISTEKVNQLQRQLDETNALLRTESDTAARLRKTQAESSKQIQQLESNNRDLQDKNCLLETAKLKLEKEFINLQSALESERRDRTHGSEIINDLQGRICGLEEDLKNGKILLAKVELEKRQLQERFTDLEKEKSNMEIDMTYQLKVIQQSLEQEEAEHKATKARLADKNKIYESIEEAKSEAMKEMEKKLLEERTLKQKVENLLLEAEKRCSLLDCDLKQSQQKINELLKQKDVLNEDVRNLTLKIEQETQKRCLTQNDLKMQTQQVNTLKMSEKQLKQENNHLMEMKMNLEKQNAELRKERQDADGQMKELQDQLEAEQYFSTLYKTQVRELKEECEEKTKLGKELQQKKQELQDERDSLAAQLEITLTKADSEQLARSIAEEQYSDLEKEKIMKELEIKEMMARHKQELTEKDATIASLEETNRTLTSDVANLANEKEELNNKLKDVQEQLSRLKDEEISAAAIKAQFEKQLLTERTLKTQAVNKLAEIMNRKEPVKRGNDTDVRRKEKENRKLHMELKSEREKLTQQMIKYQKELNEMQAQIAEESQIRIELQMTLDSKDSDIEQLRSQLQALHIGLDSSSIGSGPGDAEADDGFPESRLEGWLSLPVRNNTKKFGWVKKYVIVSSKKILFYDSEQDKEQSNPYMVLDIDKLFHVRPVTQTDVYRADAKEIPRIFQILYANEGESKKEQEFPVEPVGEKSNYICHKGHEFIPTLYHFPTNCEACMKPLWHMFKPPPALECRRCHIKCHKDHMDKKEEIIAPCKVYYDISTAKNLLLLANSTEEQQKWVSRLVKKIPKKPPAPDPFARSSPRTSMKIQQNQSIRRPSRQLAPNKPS
# [12] = target: Rho-associated protein kinase 2 (Homo sapiens) (UniProt O75116); conditions: at 10 µM
# [13] = target: Proto-oncogene tyrosine-protein kinase receptor Ret (Homo sapiens) (UniProt P07949); conditions: at 1 µM
# Proto-oncogene tyrosine-protein kinase receptor Ret (Homo sapiens), sequence (P07949 whole entry): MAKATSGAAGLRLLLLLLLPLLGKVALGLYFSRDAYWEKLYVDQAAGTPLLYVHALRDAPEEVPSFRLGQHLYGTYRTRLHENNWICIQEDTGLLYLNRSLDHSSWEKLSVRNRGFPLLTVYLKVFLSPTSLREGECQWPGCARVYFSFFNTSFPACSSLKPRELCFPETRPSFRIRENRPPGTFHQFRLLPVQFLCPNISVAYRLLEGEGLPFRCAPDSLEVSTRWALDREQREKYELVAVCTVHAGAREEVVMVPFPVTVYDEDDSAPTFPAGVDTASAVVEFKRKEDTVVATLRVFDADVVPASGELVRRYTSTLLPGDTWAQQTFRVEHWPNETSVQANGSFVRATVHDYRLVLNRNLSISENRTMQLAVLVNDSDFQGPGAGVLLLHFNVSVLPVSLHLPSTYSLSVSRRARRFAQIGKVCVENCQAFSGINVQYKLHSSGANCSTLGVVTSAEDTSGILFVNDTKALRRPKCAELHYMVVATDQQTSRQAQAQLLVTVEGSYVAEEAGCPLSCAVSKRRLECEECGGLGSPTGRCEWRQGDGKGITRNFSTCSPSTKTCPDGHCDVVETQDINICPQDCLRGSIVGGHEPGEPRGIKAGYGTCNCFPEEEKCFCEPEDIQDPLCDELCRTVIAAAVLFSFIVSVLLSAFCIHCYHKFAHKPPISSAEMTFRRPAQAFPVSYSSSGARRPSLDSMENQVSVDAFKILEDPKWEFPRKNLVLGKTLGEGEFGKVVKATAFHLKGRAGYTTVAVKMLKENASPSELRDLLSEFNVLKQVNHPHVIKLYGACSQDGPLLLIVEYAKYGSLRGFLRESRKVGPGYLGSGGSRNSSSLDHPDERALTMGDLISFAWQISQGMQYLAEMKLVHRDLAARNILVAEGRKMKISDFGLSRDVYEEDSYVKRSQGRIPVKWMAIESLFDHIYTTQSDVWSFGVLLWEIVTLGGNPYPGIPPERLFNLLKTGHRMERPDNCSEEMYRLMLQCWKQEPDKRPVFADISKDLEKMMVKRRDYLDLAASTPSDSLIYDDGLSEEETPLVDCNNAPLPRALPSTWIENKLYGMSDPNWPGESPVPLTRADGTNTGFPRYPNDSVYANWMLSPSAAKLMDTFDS
# [14] = target: Proto-oncogene tyrosine-protein kinase receptor Ret (Homo sapiens) (UniProt P07949); conditions: at 10 µM
# [15] = target: Macrophage-stimulating protein receptor (Homo sapiens) (UniProt Q04912); conditions: at 1 µM
# [16] = target: Macrophage-stimulating protein receptor (Homo sapiens) (UniProt Q04912); conditions: at 10 µM
# [17] = target: Proto-oncogene tyrosine-protein kinase ROS (Homo sapiens) (UniProt P08922); conditions: at 1 µM
# [18] = target: Proto-oncogene tyrosine-protein kinase ROS (Homo sapiens) (UniProt P08922); conditions: at 10 µM
# [19] = target: T2, Tyrosine-protein kinase receptor TYRO3 (Homo sapiens) (UniProt Q06418); conditions: at 1 µM
# T2 sequence (whole entry): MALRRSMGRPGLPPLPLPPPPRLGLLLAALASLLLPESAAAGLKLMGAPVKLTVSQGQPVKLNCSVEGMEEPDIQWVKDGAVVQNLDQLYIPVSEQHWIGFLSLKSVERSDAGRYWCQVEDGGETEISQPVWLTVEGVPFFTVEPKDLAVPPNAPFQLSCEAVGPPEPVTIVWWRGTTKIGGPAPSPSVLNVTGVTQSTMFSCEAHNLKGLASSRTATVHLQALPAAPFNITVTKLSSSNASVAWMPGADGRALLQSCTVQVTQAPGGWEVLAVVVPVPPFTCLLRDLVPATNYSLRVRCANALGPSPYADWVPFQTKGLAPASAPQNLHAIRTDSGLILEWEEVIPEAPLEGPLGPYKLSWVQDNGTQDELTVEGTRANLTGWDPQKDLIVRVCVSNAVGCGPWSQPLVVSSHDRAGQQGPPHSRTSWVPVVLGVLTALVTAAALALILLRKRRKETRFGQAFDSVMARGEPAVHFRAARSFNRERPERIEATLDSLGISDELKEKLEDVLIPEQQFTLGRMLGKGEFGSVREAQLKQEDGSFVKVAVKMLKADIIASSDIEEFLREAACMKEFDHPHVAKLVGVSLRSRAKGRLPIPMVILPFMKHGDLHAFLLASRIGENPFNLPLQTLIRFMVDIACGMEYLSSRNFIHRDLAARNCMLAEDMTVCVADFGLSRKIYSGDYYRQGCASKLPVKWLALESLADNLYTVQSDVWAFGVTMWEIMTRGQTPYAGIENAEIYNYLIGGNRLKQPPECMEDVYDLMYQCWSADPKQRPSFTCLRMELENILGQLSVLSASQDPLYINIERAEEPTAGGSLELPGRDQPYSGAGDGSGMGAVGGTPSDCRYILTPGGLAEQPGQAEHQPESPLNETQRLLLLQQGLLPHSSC
# [20] = target: T2, Tyrosine-protein kinase receptor TYRO3 (Homo sapiens); conditions: at 10 µM
# Serine/threonine-protein kinase PLK3 (Homo sapiens), sequence (Q9H4B4 whole entry, looked up): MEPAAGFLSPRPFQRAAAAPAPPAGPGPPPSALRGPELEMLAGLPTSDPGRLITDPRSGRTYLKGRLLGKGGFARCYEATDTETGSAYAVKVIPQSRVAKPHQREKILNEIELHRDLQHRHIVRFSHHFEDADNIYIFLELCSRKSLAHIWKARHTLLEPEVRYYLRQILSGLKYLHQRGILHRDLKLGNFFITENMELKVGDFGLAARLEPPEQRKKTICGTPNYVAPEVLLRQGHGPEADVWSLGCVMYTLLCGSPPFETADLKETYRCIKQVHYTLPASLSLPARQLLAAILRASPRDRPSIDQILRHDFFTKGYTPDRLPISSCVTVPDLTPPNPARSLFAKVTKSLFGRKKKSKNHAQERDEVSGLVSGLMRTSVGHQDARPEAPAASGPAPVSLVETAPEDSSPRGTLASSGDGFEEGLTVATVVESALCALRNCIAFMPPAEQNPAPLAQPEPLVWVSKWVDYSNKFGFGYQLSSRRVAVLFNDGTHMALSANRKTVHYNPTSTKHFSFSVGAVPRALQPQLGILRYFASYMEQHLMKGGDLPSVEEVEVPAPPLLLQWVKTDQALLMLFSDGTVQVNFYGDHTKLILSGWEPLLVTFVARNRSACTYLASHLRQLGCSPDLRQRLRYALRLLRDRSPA
Compound,residual activity [1],residual activity [2],residual activity [3],residual activity [4],residual activity [5],residual activity [6],residual activity [7],residual activity [8],residual activity [9],residual activity [10],residual activity [11],residual activity [12],residual activity [13],residual activity [14],residual activity [15],residual activity [16],residual activity [17],residual activity [18],residual activity [19],residual activity [20]
Cc1nc(-c2ccccc2)c(-c2ccncc2)o1,106% (inactive),96%,86%,85%,91%,79%,58%,25%,124%,108%,106%,76%,11%,7%,87%,96%,98%,97%,98%,121%
COc1cc2ncnc(Nc3ccc(O)c(Br)c3)c2cc1OC,92% (inactive),88%,90%,66%,85%,42%,20%,8%,116%,102%,39%,40%,23%,1%,90%,50%,88%,84%,38%,4%
Cc1cncc2cccc(S(=O)(=O)N3CCCN(C(=O)CN)C[C@H]3C)c12,98% (inactive),92%,57%,13%,122%,55%,95%,76%,34%,14%,1%,-1%,91%,90%,89%,70%,90%,82%,83%,95%
Nc1n[nH]c2nnc(-c3c(-c4ccccc4)nn4ccccc34)cc12,97% (inactive),99%,92%,74%,95%,72%,88%,78%,106%,105%,84%,90%,108%,58%,66%,42%,91%,80%,102%,99%
Cc1ccc(S(=O)(=O)/C=C/C#N)cc1,103% (inactive),97%,91%,101%,102%,104%,88%,88%,119%,106%,89%,93%,115%,90%,80%,91%,104%,92%,107%,99%
O=c1cc(-c2cccc3c2Sc2ccccc2S3)oc(N2CCOCC2)c1,107% (inactive),95%,95%,72%,91%,112%,94%,96%,102%,96%,102%,101%,102%,83%,90%,104%,109%,96%,93%,103%
O=C1NC(=O)c2cc(Nc3ccc(F)cc3)c(Nc3ccc(F)cc3)cc21,92% (inactive),80%,90%,48%,119%,81%,76%,42%,108%,123%,101%,78%,91%,86%,104%,76%,94%,92%,94%,97%
Cc1nc2cc3nc(-c4cccs4)cnc3cc2n1C,101% (inactive),105%,108%,101%,123%,87%,84%,49%,102%,107%,113%,93%,65%,35%,106%,97%,109%,112%,98%,79%
CC[n+]1c(/C=C/N(C)c2ccccc2)n(-c2ccccc2)c2ccc(-c3nc4ccccc4s3)cc21,99% (inactive),103%,108%,63%,139%,83%,93%,88%,110%,102%,103%,93%,96%,100%,97%,57%,105%,102%,99%,72%
O=C1NC(=O)c2c1c1c3ccccc3[nH]c1c1[nH]c3cc(Br)ccc3c21,96% (inactive),83%,85%,77%,71%,84%,92%,93%,112%,93%,93%,89%,91%,77%,79%,83%,102%,96%,110%,98%
CN(C)c1ccc(/C=C2\C(=O)Nc3ccccc32)cc1,94% (inactive),88%,92%,66%,103%,47%,103%,83%,132%,123%,112%,38%,66%,32%,91%,92%,106%,103%,100%,99%
O=c1c2ccccc2[nH]c(=S)n1CCN1CCC(=C(c2ccc(F)cc2)c2ccc(F)cc2)CC1,98% (inactive),89%,87%,52%,136%,91%,100%,101%,114%,127%,109%,86%,104%,108%,72%,78%,98%,99%,82%,102%
